Among all 96,000 compounds or so, about 19,000 (20%) were called active.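 The calls were made as follows: active = blocking of liver enzyme CYP2C9 beyond about 50% at 5 µM (limit read from the data); inactive = the rest.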 Only a sample is shown.
Target: Cytochrome P450 2C9 (Homo sapiens) (UniProt P11712)
Assay: blockers of cytochrome P450 2C9 activity – biochemical, luminescence, ADME assay, primary screen (AID 777)
Conditions: CYP2C9 Supersomes, luciferin-H conversion, at 5 µM, active compounds read high

Sequence of Cytochrome P450 2C9 (Homo sapiens) (P11712 whole entry, looked up): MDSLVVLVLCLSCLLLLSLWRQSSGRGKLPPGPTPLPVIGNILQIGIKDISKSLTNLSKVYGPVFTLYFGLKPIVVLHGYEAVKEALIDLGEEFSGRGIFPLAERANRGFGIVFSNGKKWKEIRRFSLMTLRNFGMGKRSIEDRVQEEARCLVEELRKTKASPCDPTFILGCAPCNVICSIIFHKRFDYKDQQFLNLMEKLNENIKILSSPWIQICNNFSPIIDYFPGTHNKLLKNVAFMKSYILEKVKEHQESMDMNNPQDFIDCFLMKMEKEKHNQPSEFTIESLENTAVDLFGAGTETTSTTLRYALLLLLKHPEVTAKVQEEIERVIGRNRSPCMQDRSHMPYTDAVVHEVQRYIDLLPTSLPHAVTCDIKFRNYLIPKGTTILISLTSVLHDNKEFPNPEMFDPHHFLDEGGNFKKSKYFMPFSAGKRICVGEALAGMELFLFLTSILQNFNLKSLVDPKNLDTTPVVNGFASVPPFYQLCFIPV

| SMILES | inhibition |
| --- | --- |
| NC(=O)C1(N2CCCCC2)CCN(C(=S)Nc2ccc(Cl)cc2)CC1 | 20.5% (inactive) |
| Cc1ccc(-c2noc(-c3ccccc3C(=O)NCC3CCCO3)n2)cc1 (stereo not given) | 70.8% (active) |
| O=C(c1cccc(C(=O)N2CCN(c3ccc(F)cc3)CC2)c1)N1CCN(c2ccc(F)cc2)CC1 | 84.6% (active) |
| CCCCOC(=O)Nc1sc2nc(C)cc(C)c2c1-n1cccc1 | 37.4% (inactive) |
| CCn1cc(C(=O)NCc2ccc(OC)cc2OC)c(=O)c2ccc(C)nc21 | 15.3% (inactive) |
| COc1ccc(NCc2nnc(SCc3ccccc3)n2-c2ccc(OC)cc2)cc1 | 59.6% (active) |
| COc1ccc(-c2nc(-c3ccccc3)no2)c(OC)c1 | -7% (inactive) |
| O=C(CSc1nc2ccccc2o1)N1CCN(c2ccc(Cl)cc2)CC1 | -11.9% (inactive) |
| O=C(/C=C/c1ccco1)Nc1cccc(-c2nc3ccccc3[nH]2)c1 | 81.3% (active) |
| O=C1c2ccncc2C(=O)N1C1CCCCC1 | 12.5% (inactive) |
| O=C1C(Cl)=C(N2CCOCC2)C(=O)N1c1ccccc1 | 5% (inactive) |
| FC(F)(F)c1nc2ccccc2nc1N/N=C/c1ccc(Cl)cc1 | 21.3% (inactive) |
| O=c1[nH][nH]c(=O)c2cc(N3CCCC3)ccc12 | 2.6% (inactive) |
| O=c1oc2c(Cl)cc(Cl)cc2cc1-c1nnc(Nc2ccccc2F)s1 | -4.3% (inactive) |
| C=C(C)C(=O)Nc1cccc(C(C)=O)c1 | 1.4% (inactive) |
| CCn1c(=O)cc(O)c2ccccc21 | -18.7% (inactive) |
| Cc1cccc2c(=O)n3c(nc12)CCCCC3 | 21% (inactive) |
| CCC(=O)Nc1ccc(C(=O)CSc2nnc(CNc3ccc(Cl)cc3)o2)cc1OC | -44.6% (inactive) |
| O=C(NCC1CCCO1)/C(=C\c1ccco1)NC(=O)c1ccccc1 (stereo not given) | -18.8% (inactive) |
| CC(=O)C1=C(O)C(=O)N(c2ccc(S(N)(=O)=O)cc2)C1c1ccccc1F (stereo not given) | 62.8% (active) |
| O=C(CSCc1c(Cl)cccc1Cl)NN1C(=O)c2ccccc2C1=O | 34.3% (inactive) |
| Cc1nc2ccc(C(=O)O)cc2[nH]1 | 14.9% (inactive) |
| COc1cc(-c2noc(C3CCCN(S(=O)(=O)c4cccc(Cl)c4)C3)n2)cc(OC)c1OC (stereo not given) | 85.3% (active) |
| COc1ccc(C(=O)Nc2ccc(S(=O)(=O)NC(C)C)cc2)cc1 | 34.1% (inactive) |
| COc1ccc(-c2nc3ccccc3n2CCC(C)C)cc1OC | 59.6% (active) |

| SMILES | inhibition |
| --- | --- |
| Cc1ccc(NC(=S)NC2CCCC2)cc1 | 29.5% (inactive) |
| COc1cc(OC)c(C(=O)NC2CC(C)(C)NC(C)(C)C2)cc1OC | -0.9% (inactive) |
| O=C(NCC1CCCO1)C(C(=O)c1ccccc1)n1cc(Cl)ccc1=O (stereo not given) | -9.3% (inactive) |
| O=C(Cn1c(-c2cncs2)nc2ccccc21)NC1CCCC1 | 2.4% (inactive) |
| CC1(C)CC(=O)C(C=NCc2cccnc2)=C(O)C1 | -14.4% (inactive) |
| Cc1ccc(NC(=S)NCCN2CCOCC2)cc1 | -12.4% (inactive) |
| Cc1ccc(S(=O)(=O)Nc2ccccc2CNc2c(C)n(C)n(-c3ccccc3)c2=O)cc1 | 83.9% (active) |
| CCOC(=O)C1CCN(C(=O)C2CCN(S(=O)(=O)c3c(C)noc3C)CC2)CC1 | 10.2% (inactive) |
| O=C(NCCCN1CCN(Cc2ccccc2)CC1)C1CCN(S(=O)(=O)N2CCCC2)CC1 | 1.8% (inactive) |
| COC(=O)c1ccc(Oc2nc(NC(C)C)nc(SC)n2)cc1 | 37.2% (inactive) |
| Cc1nnc(SCC(=O)NCCOc2ccc(Cl)cc2)n1-c1ccccc1 | 37.2% (inactive) |
| Cc1ccnc(N2CCN(C(=O)CSc3nc4ccccc4nc3N3CCCCC3)CC2)c1 | 98.5% (active) |
| Cc1cccc(-n2cnc(C(=O)Nc3cccnc3)c2)n1 | 88.2% (active) |
| Cc1cc([N+](=O)[O-])c(-c2ccc(/C=N/n3cnnc3)o2)cc1Cl | 77% (active) |
| Cc1cc(C(F)(F)F)c(C#N)c(SCC(=O)NC2CC2)n1 | 17.2% (inactive) |
| O=c1cc(-c2ccccc2)nc(N2CCCCC2)[nH]1 | -5.8% (inactive) |
| CC(C)(C)NC(=O)C(c1ccco1)N(Cc1ccc2c(c1)OCO2)C(=O)Cn1nnc2ccccc21 (stereo not given) | 16.8% (inactive) |
| CCN1C(=O)C(CC(=O)Nc2cc(C)ccc2C)SC1=Nc1ccc(S(N)(=O)=O)cc1 (stereo not given) | 90.8% (active) |
| Cn1c(CC(=O)Nc2ccccc2)nnc1SCC(=O)c1ccccc1 | 76.5% (active) |
| CCN(CC)C(=O)CC1(c2ccccc2OC)CCOC(C(C)C)C1 (stereo not given) | 17% (inactive) |
| C1=C(CCNc2ncnc3c2cnn3-c2ccccc2)CCCC1 | 62% (active) |
| CCOC(=O)CSc1nnc(NC(=O)c2cccc(S(=O)(=O)N3CCCCC3)c2)s1 | 35.5% (inactive) |
| CCCC1C(c2ccccc2)C(C#N)(C#N)C2(C#N)CC1(N)NC2=O (stereo not given) | 4.8% (inactive) |
| CCOC(=O)c1c(NC(=O)/C=C/c2ccco2)sc(C)c1C | -4% (inactive) |
| O=c1cc(CN2CCN(c3cccc(Cl)c3)CC2)c2cc3c(cc2o1)CCCC3 | 58.6% (active) |

| SMILES | inhibition |
| --- | --- |
| Cc1ccc(-c2nn(-c3ccccc3)cc2/C=N/NC(=O)c2ccc3c(c2)OCO3)cc1 | 76.1% (active) |
| O=C(NCc1cccs1)c1ccc2c(c1)ncn2C1CCCC1 | 25.4% (inactive) |
| O=C(Nc1nccs1)C1CCCN1S(=O)(=O)c1cccc2cccnc12 (stereo not given) | 53.9% (active) |
| CSc1ccccc1-c1nnc(-c2ccc(Cl)cc2)o1 | -19.4% (inactive) |
| O=C(CN(Cc1ccccc1)C(=O)c1ccc2c(c1)OCCO2)NCc1ccc2c(c1)OCO2 | 50.2% (active) |
| Cc1c(NC(=O)c2coc(=O)c(Br)c2)c(=O)n(-c2ccccc2)n1C | -1.3% (inactive) |
| O=S(N1CCCCCC1)C12CC3CC(CC(C3)C1)C2 (stereo not given) | 9.9% (inactive) |
| CCc1c(C)sc(NC(=O)c2ccc(Br)o2)c1C(=O)OC | -40.5% (inactive) |
| C=CCn1c(SCC(=O)c2c(N)n(C)c(=O)n(C)c2=O)nc2sc(CC)cc2c1=O | 38.3% (inactive) |
| COc1ccc(NC(=O)C(CC(C)C)NS(=O)(=O)c2ccc3c(c2)CCN3C(C)=O)cc1OC (stereo not given) | 7.4% (inactive) |
| Cc1ccc(-n2c(N)c(C(=O)N3CCOCC3)sc2=S)c(C)c1 | 8.6% (inactive) |
| Cc1nc2ccccc2cc1OCc1ccc(F)cc1 | 47.1% (inactive) |
| COc1ccc(C(=O)CSc2n[nH]c(N)n2)cc1 | 2.8% (inactive) |
| COC(=O)Nc1ccc(S(=O)(=O)N2CCN(CCN3C(=O)C4C5C=CC(C5)C4C3=O)CC2)cc1 (stereo not given) | 19.6% (inactive) |
| Cc1ccc(S(=O)(=O)N(C)CC(=O)N2CCc3ccccc32)cc1 | -132% (inactive) |
| CC1CN(c2cc(=O)n(Cc3ccc(F)cc3)c(=O)[nH]2)CC(C)O1 (stereo not given) | -11% (inactive) |
| O=C(N/N=C/c1ccsc1)c1cc(O)cc(O)c1 | 5.4% (inactive) |
| Cc1ccccc1C(OCC(O)CN1CCCCC1CCO)c1ccccc1 (stereo not given) | -0.6% (inactive) |
| CCCCNc1nc2ccccc2nc1NS(=O)(=O)c1cccs1 | 32.1% (inactive) |
| Cc1ccc(S(=O)(=O)N2CCC(C(=O)N[C@@H](C)C(=O)NCCc3ccccc3)CC2)cc1 | -25.2% (inactive) |
| Nc1nnc(SCCN2C(=O)c3ccccc3S2(=O)=O)s1 | -0.2% (inactive) |
| CCOCCCNC(=O)Cc1cc(=O)[nH]c(=O)[nH]1 | -6.2% (inactive) |
| FC(F)(F)c1cccc(-c2cc3ccccc3nc2N2CCCC2)c1 | 11.5% (inactive) |
| CSc1cc(C)n(-c2ccccc2C)c(=S)c1C(C)=O | 14.1% (inactive) |
| CC1(C)Cc2ccccc2-c2nnc(-c3cccc(O)c3)n21 | -7.5% (inactive) |

| SMILES | inhibition |
| --- | --- |
| CC(C)CCSc1ncnc2c1oc1nc3c(cc12)COC(C)(C)C3 | 55.7% (active) |
| Cn1c2ccccc2n2c(=O)c(=O)n(CC(=O)c3ccc(F)cc3)nc12 | -18% (inactive) |
| CC(C)NC(=O)CSc1ccccc1C(=O)NCc1ccc2c(c1)OCO2 | 16.9% (inactive) |
| Cc1ccc(C(=O)Nc2ccccc2C(=O)NC2CCCCC2)cc1S(=O)(=O)N1CCOCC1 | 23.7% (inactive) |
| COc1ccc(-c2noc(-c3cccc(OC)c3OC)n2)cc1OC | -101% (inactive) |
| COc1ccc(-c2noc(CN(C)S(=O)(=O)c3ccc(C)cc3)n2)cc1 | 18.8% (inactive) |
| Cc1ccc(C)n1C(Cc1ccccc1)C(=O)O (stereo not given) | 28.3% (inactive) |
| O=C1COc2ccc(NC(=O)N3CCN(c4ccc(F)cc4)CC3)cc2N1 | 19.5% (inactive) |
| CCCCOc1ccc(-c2nnc(-c3ccco3)o2)cc1 | 19.4% (inactive) |
| O=C(NNC(=O)c1cccnc1)Nc1ccccc1 | -10.1% (inactive) |
| Cc1ccc(/C=N/NC(=O)Cn2nc(C)c(Br)c2C)o1 | 23.7% (inactive) |
| CC1(C)CC(=O)c2sc(N)nc2C1 | 12.9% (inactive) |
| O=C(CC1N=C2c3ccccc3N=C(SCc3ccccc3Cl)N2C1=O)NCc1ccco1 (stereo not given) | 85.2% (active) |
| CC(C)OC(=O)C(C#N)c1nc2ccccc2nc1N1CCN(Cc2ccc3c(c2)OCO3)CC1 (stereo not given) | 16.9% (inactive) |
| O=C1c2ccccc2C(=O)N1CCc1nn[nH]n1 | 0.5% (inactive) |
| CC(C)OCCCNc1nc2c(c(=O)n(Cc3ccccc3F)c(=O)n2C)n1C | 22.3% (inactive) |
| COc1ccc(NC(=S)N2N=CCC2c2ccccc2)cc1 (stereo not given) | 10.8% (inactive) |
| CCC(C)(C)n1nnnc1CN1CCN(c2nc3ccc(C)cc3cc2C#N)CC1 | 8.7% (inactive) |
| O=C1/C(=C\Nc2ccccc2)CCN1c1ncccn1 | 3.1% (inactive) |
| CC1CCCC(NC(=O)CSc2nccn2C)C1C (stereo not given) | -4.4% (inactive) |
| O=Cc1c(N2CCN(c3cccc(Cl)c3)CC2)nc2ccccn2c1=O | 49.1% (inactive) |
| O=C(CC1(O)C(=O)N(CN2CCOCC2)c2ccccc21)c1ccccc1 (stereo not given) | -1% (inactive) |
| S=C(NCc1cccs1)Nc1ccc(Cl)cc1 | 53% (active) |
| CCOC(=O)N1CCC(C(N)=O)CC1 | -7.1% (inactive) |
| CCOC(=O)N1CCN(C(=O)c2cn(C)c3ccc(S(=O)(=O)N4CCCC4)cc3c2=O)CC1 | -6.2% (inactive) |

Reference: PubChem BioAssay AID777 (Sanford-Burnham Center for Chemical Genomics, 2007)
